Screen size: about 310,000 compounds; about 1,000 (0.32%) were called active. The list is a sample of the results. Results with a measured potency or affinity are listed apart. Unmarked numbers belong to inactive results. The rule behind the calls is not given here.
test: PhoP regulon inhibitors, Salmonella typhi PhoP promoter GFP reporter, confirmatory (AID 1850); settings: fluorescence, 4 h, at 50 µM, stronger effect = higher value;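 note: 0% = induced wells with vehicle and 100% = uninduced wells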

SMILES	inhibition
c1ccc(C[C@H]2CNCCN2CC2(c3ccccc3)CC2)cc1	-6.5%
Cc1cc2oc(C(=O)NCc3ccccc3)cc(=O)c2cc1C	-12.8%
CC1=NNC(=O)/C1=C\c1cn(-c2ccccc2)nc1-c1ccccc1	10.4%
CC1=C(C(=O)Nc2ccc(C)cc2C)C(c2cccs2)NC(=S)N1 (configuration not stated)	2.73%
O=C(Nc1ccc(Cl)cc1)N1CCCN(Cc2ccc(F)cc2)C1	0.26%
O=C(Nc1ccccc1)N1CCCN(Cc2ccccc2F)C1	14%
CC1CN(c2oc(-c3ccco3)nc2C#N)CC(C)O1 (configuration not stated)	6.8%
C/C(=N\N=C(N)N)c1ccc(Cl)cc1	-0.0633%
C/C(=N\N=C(N)N)c1cccc(Cl)c1	9.67%
O=C(CNS(=O)(=O)c1ccccc1)N1CCc2ccccc2C1	-1%
Cn1c(=O)c2c(nc(NCC3CCCO3)n2Cc2cccc(Br)c2)n(C)c1=O (configuration not stated)	2.34%
CN(C)S(=O)(=O)N1CCN(c2ccc([N+](=O)[O-])c(NC3CC3)c2)CC1	-5.83%
CCCCCCCCCC[n+]1cccc(C(=O)N(CC)CC)c1	8.08%
CC(C)(C)C(=O)C[n+]1ccc(C(N)=O)cc1	-7.77%
CN(C)C(=O)C[n+]1ccc(/C=N/O)cc1	-5.57%
CCN(CC)C(=O)C[n+]1ccc(C(N)=O)cc1	-3.67%
CCCCCCCC[n+]1cccc(C(=O)N(CC)CC)c1	-7.45%
NC(=O)C[n+]1ccc(/C=N/O)cc1	-7.01%
O=C(c1ccc(F)cc1)N1CCN(C2CC3CCC2C3)CC1 (configuration not stated)	-3.63%
O=C(Nc1ccc2ccccc2n1)c1ccccc1Br	-4.26%
CCC(C)NC(=O)CCC(=O)NNc1nc2ccccc2c2nc(C)nn12 (configuration not stated)	10.9%
CCn1cc(NC(=O)CCl)c(C)n1	-1.91%
CC(C)(C)OC(=O)N1CCC(c2c(C(=O)NCC3CCN(C4CCCC4)C3)cnn2-c2ccccc2)CC1 (configuration not stated)	4.93%
Oc1ccccc1/C=N/Nc1nccnc1Cl	-1.82%
Oc1ccc(/C=N/Nc2nccnc2Cl)cc1	-3.22%

SMILES	inhibition
O=C(COc1ccc(Br)cc1)N(Cc1ccccc1)c1ccccn1	12.3%
COc1ccc(NC(=O)CSCC(=O)N(C)CC(=O)Nc2ccc(Cl)c(C(F)(F)F)c2)cc1	5.95%
O=C(CCN1C(=O)c2ccccc2S1(=O)=O)N1CCN(c2cccc(Cl)c2)CC1	0.17%
O=C(N/N=C/c1cc([N+](=O)[O-])ccc1O)Nc1ccccc1	17.7%
COc1cc(/C=N/NC(=O)c2ccc(C)nc2)cc([N+](=O)[O-])c1O	2.56%
COc1cc([N+](=O)[O-])cc(/C=N/NC(=O)c2cncc(Br)c2)c1O	12.7%
O=C(N/N=C/c1cccc([N+](=O)[O-])c1O)C(O)(c1ccccc1)c1ccccc1	2.48%
COc1cc([N+](=O)[O-])cc(/C=N/NC(=O)c2cc(C)nc3ccccc23)c1O	21.1%
COc1cc([N+](=O)[O-])cc(/C=N/NC(=O)c2ccc(C)nc2)c1O	18.7%
O=C(N/N=C/c1ccc(O)c([N+](=O)[O-])c1)C(O)(c1ccccc1)c1ccccc1	4.8%
COc1cc(/C=N/NC(=O)c2cccnc2)ccc1OC(=O)c1ccc([N+](=O)[O-])cc1	5.86%
CCc1ccc(NC(=S)N(CCCN2CCN(C)CC2)Cc2cccs2)cc1	0.49%
Cc1nnc(SCC(=O)c2c(N)n(Cc3ccccc3)c(=O)n(C)c2=O)n1C	-13.4%
CC(=O)N(c1ccccc1C)S(=O)(=O)c1ccc(Cl)cc1	-12.6%
O=C(Nc1ccccc1)c1ccc(=O)n(Cc2ccc(F)c(F)c2)c1	-6.26%
CCOC(=O)N1CCc2c(sc3c2c(=O)n(Cc2ccccc2)c(=O)n3Cc2ccc(C)cc2)C1	-2.36%
CSc1ccccc1C(=O)C1CCCN(C(=O)c2csnn2)C1 (configuration not stated)	-11.4%
COc1ccc(C(=O)NC2CC2)cc1OC1CCN(Cc2ccc(F)cc2Cl)CC1	-3.14%
CC(O)(C#CCN1CCCC1)c1ccccc1 (configuration not stated)	-6.56%
CCOC(=O)Cc1csc(NC(=O)c2sc3nc4ccc(C)cc4cc3c2N)n1	-5.8%
Cc1ccc(CNc2ncc(-c3ccc4c(c3)OCO4)n2C)cc1	-2.15%
Cn1c(-c2ccc3c(c2)OCO3)cnc1NCc1cccc(Cl)c1	2.65%
Cc1ccccc1Nc1nnc(SCC(=O)N(C)C2CCS(=O)(=O)C2)s1 (configuration not stated)	-26.7%
Cc1cccc(NC(=O)C2CCCN(S(=O)(=O)c3cccc4nsnc34)C2)c1 (configuration not stated)	11%
COc1ccc(NC(=O)C2CCCN(C(=O)Nc3ccc(OC)cc3)C2)cc1 (configuration not stated)	13.2%

SMILES	inhibition
Cc1ccc(S(=O)(=O)NNC(=O)C(=O)NNc2ccccn2)cc1	1.07%
O=C(NNc1ccccn1)C(=O)NNS(=O)(=O)c1ccc(F)cc1	-7.54%
CCOc1ccc2c(c1)OC(c1ccc(C)cc1)(C(F)(F)F)NC2=O (configuration not stated)	2.02%
COC(=O)c1c(NC(=O)CSc2nnc(Cn3nnc4ccccc43)n2C)sc(C)c1C	8.24%
Cc1sc2nc(CSc3nc4ccccc4s3)[nH]c(=O)c2c1C	-8.83%
COc1ccc(NS(=O)(=O)c2cc(OC)ccc2OC)cc1	-1.85%
CC(=O)NC1Sc2ccccc2N=C1c1ccccc1 (configuration not stated)	-15.8%
Fc1ccccc1C1CC(c2ccco2)=Nc2ccccc2S1 (configuration not stated)	9.62%
Cc1ccc(Cl)cc1N(CC(=O)N1CCCCCC1)S(C)(=O)=O	-3.02%
O=S(=O)(c1ccc(Cl)cc1)N1CCN(Cc2ccc(O)c3ncccc23)CC1	-17.9%
CC(C)COCc1ccc(O)c2ncccc12	1.72%
Oc1ccc2ccccc2c1CN1CCN(c2ccccc2)CC1	2.7%
CCCOCc1ccc(O)c2ncccc12	16.8%
c1ccc(N2CCN(Cc3ccnc4ccccc34)CC2)cc1	-4.89%
O=[N+]([O-])c1cc(CN2CCN(c3ccccc3)CC2)c(O)c2ncccc12	4.63%
CCOc1cccc(CN2CCN(c3cccc(C(F)(F)F)c3)CC2)c1O	-5.55%
Oc1ccc(CN2CCCCC2)c2cccnc12	-7.91%
O=C(N/C(=C/c1ccco1)C(=O)N1CCOCC1)c1ccccc1Br	7.88%
O=C(NC1CCCCC1)C(c1ccncc1)N(Cc1ccc(F)cc1)C(=O)c1ccccn1 (configuration not stated)	-1.84%
CN(C)CC(O)COc1cc2ccccc2cc1C(=O)N1CCCCC1 (configuration not stated)	9.49%
CCCCCCCC(=O)Nc1ccc(S(=O)(=O)Nc2nccs2)cc1	-7.23%
O=C1CSC(c2cccc([N+](=O)[O-])c2)N1CCN1CCCCC1 (configuration not stated)	-7.55%
CC(=O)c1c(N2CCOCC2)nc(=S)n(-c2ccc([N+](=O)[O-])cc2)c1C	3.58%
Cc1cc(/C([O-])=C(/C(=S)Nc2ccc(F)cc2)[n+]2ccccc2)c(C)n1Cc1ccccc1Cl	-18.8%
OCCN1CCN(c2ncnc3scc(-c4ccc(F)cc4)c23)CC1	4.62%

SMILES	inhibition
OCc1ccc(O)c2ncccc12	0.16%
COc1ccccc1N1CCN(Cc2ccc(OC)c(OC)c2OC)CC1	5.73%
COc1ccccc1N1CCN(Cc2cc(Br)c(O)c3ncccc23)CC1	3.41%
Oc1ccc(CN2CCc3ccccc3C2)c2cccnc12	-5.43%
COCCn1cnc2c1c(=O)n(CC(=O)OCC(=O)NCCCc1ccccc1)c(=O)n2Cc1ccccc1	5.65%
Cc1nc2cc(NC(=O)c3ccc(S(=O)(=O)N(C)c4ccccc4)cc3)ccc2o1	-24.8%
CC(C)NC(=O)CCCc1ccccc1	-2.72%
CC[n+]1c(/C=C(/C)SC)sc2ccccc21	-5.74%
CC[n+]1c(/C=C/C=C/N(C(C)=O)c2ccccc2)sc2ccccc21	-299%
CCN1/C(=C/C=C/C=C/C=C/c2sc3ccccc3[n+]2CC)Sc2ccccc21	5.61%
CN(C)c1ccc(/C=C/C=C/c2sc3ccccc3[n+]2C)cc1	14.1%
CC[n+]1c(/C=C/Nc2ccccc2)sc2ccccc21	11.1%
CC[n+]1c(/C=C(\C)SC)sc2ccccc21	8.28%
COc1ccc(/C=C/C2=CCN(Cc3ccc(OC)cc3)CC2)cc1	5.66%
COc1ccc(CN2CC(C(N)=O)Oc3ccccc32)cc1F (configuration not stated)	-14.6%
Cc1ccccc1C(=O)Nc1c(C(=O)N2CCCC2)cnn1-c1ccccc1	-11.9%
CN(C)S(=O)(=O)c1ccc(NC(=O)COC(=O)CC2CC3CCC2C3)cc1 (configuration not stated)	-11.3%
Cc1ccc(C)n1-c1ccccc1N	7.67%
C/C(CC(=O)NC1C2CC3CC(C2)CC1C3)=N\NC(=O)Cc1cccs1 (configuration not stated)	5.86%
CC(=O)c1coc2c1cc(O)c1ccccc12	-10.2%
CC(=O)Oc1c(C)cc(O)c2ccccc12	-6.69%
COc1ccc2[nH]cc(C(=O)CN3CCCC(C)(C)C3)c2c1	12.1%

Source: PubChem BioAssay AID1850 (Southern Research Specialized Biocontainment Screening …, 2009)
